Results taken from PubChem BioAssay (NCATS).
Where “and” joins values, the source holds several entries; their conditions need not be identical. Equal entries are not always repeated. Results filed as inconclusive are left out. More than one record can exist for a structure, and the calls need not agree. Calls of active or inactive are those of the source. Unless noted, calls come from the whole dose curve; as a rule, active = well fitted curve in the direction sought with a large enough effect; inconclusive = small, poorly fitted or top-dose-only effect, or another doubt; inactive = no such curve, though single readings can be large; an effect the other way counts as inactive or inconclusive.

Legend:
[1] = Cell Viability - Mesenchymal (AID 546); conditions: mesenchymal cells viability, qHTS; series mostly up to 91.7 µM;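 note: cells exposed to compound for 40 hours before reading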
In short: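 Human renal mesenchymal cells (glomerulus-derived), 1000 cells/well, 5 hr 37 °C pre-incubation; compound 40 hr, 37 °C; CellTiter-Glo, 20 min RT; luminescence; AC50 via Hill equation.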

[2] = target: 3',5'-cyclic-AMP phosphodiesterase 4B (Homo sapiens) (UniProt Q07343); assay: qHTS Assay for Inhibitors of PDE-IV (AID 607; active = well fitted activation curve with a large enough effect in the main read-out, with a control signal flat, not every such curve was filed as active; note: potency is the fitted concentration of half-maximal effect); conditions: HEK293 ACTOne CNG channel cells, membrane potential fluorescence; series mostly up to 22.9 µM
In short: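 ACTOne HEK293 cells carry a modified cAMP-gated CNG channel and express endogenous PDE4; plated 1000 cells/well, compounds up to 22.9 uM final. Membrane-potential dye fluorescence (ex 535/em 590) was read; parental cells received 10 uM forskolin + 100 uM RO 20-1724.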

[3] = Cellular Toxicity (caspase-3) HepG2 (AID 654); conditions: HepG2 caspase-3 activation, luminescence, 0% = DMSO only, 100% = tamoxifen; series mostly up to 92.2 µM;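 note: cells exposed to compound for 16 hours before reading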
In short: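 Luminescent Caspase-Glo 3/7 readout after 16 hr compound exposure of human hepatocellular carcinoma HepG2 cells at 37 °C; qHTS concentration-response, normalized DMSO = 0%, 100 uM tamoxifen = 100%; AC50 by standard Hill equation.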

[4] = Cellular Toxicity (caspase-3) Jurkat (AID 655); conditions: Jurkat caspase-3 activation, luminescence; series mostly up to 92.2 µM;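 note: cells exposed to compound for 16 h at 37 °C before reading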; note: potency is the fitted concentration of half-maximal effect
In short: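 Luminescent Caspase-Glo 3/7 read-out (20 min, room temperature) after 16 h compound treatment at 37 C of 5000 Jurkat cells per well. AC50 derived by Hill-equation fitting, scaled between DMSO basal and 100 uM tamoxifen stimulation.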

[5] = Cellular Toxicity (caspase-3) HUV-EC-C (AID 656); conditions: HUV-EC-C cells, caspase-3 activation (apoptosis), vehicle = 0, 100 µM tamoxifen = 100%; series mostly up to 92.2 µM
In short: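 Luminescent Caspase-Glo 3/7 readout after 16 h, 37 °C compound exposure of HUV-EC-C endothelial cells, 1000 per well, complete medium. AC50 derived by Hill fitting, with DMSO as baseline and 100 uM tamoxifen as full activation.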

[6] = Cellular Toxicity (caspase-3) SHSY5Y (AID 657); conditions: SH-SY5Y caspase-3 activation, DMSO zero, 10 µM staurosporine = 100%; series mostly up to 91.7 µM
In short: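 Luminescent Caspase-Glo 3/7 read-out, 1 hr room temperature, follows 16 hours of compound treatment of SH-SY5Y cells at 37 °C. Normalization: DMSO basal, 10 uM staurosporine as 100%; AC50 values from Hill-equation concentration-response fits.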

[7] = Cellular Toxicity (caspase-3) BJ (AID 658); conditions: BJ fibroblasts, luminescence, normalized: DMSO 0%, staurosporine 100%; series mostly up to 91.7 µM
In short: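 qHTS, BJ fibroblasts, 1000 cells/well; 5 hr preincubation, 16 hr compound, 37 °C; Caspase-Glo 3/7 reagent, 1 hr RT; luminescence. DMSO = 0%, 10 uM staurosporine = 100%. Hill-equation AC50.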

[8] = Cellular Toxicity (caspase-3) MRC-5 (AID 659); conditions: MRC-5 cells, luminescence, normalized: DMSO 0%, 10 µM staurosporine 100%; series mostly up to 91.7 µM
In short: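 MRC-5 fibroblasts, 1500/well; 16 h cpd, 37 °C; Caspase-Glo 3/7, 1 h RT; lumi read. Norm: DMSO = 0%, 10 uM staurosporine = 100%. Hill-fit AC50 from qHTS conc-response.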

[9] = Cellular Toxicity (caspase-3) Mesangial (AID 660); conditions: mesangial cells, normalized: DMSO 0%, 100 µM tamoxifen 100%; series mostly up to 91.7 µM;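 note: combined caspase 3 and 7 activity read by Caspase-Glo luminescence; cells exposed to compound for 16 h before the caspase read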
In short: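 Luminescent Caspase-Glo 3/7 readout (aminoluciferin substrate cleavage, 20 min RT) after 16 h compound exposure at 37 °C of normal human mesangial cells. Signal increase normalized between DMSO basal and 100 uM tamoxifen; Hill-equation AC50.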

[10] = Cellular Toxicity (caspase-3) SK-N-SH (AID 661); conditions: SK-N-SH caspase-3 activation, qHTS; series mostly up to 91.7 µM; note: potency is the fitted concentration of half-maximal effect
In short: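 Luminescent Caspase-Glo 3/7 read-out after 16 hr compound exposure of SK-N-SH neuroblastoma cells at 37 °C. Signal increase normalized to DMSO (basal) and 10 uM staurosporine (100%); AC50 from Hill equation fits of qHTS concentration-response data.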

Measured: Potency

Sequence of 3',5'-cyclic-AMP phosphodiesterase 4B (Homo sapiens) (Q07343 whole entry, looked up): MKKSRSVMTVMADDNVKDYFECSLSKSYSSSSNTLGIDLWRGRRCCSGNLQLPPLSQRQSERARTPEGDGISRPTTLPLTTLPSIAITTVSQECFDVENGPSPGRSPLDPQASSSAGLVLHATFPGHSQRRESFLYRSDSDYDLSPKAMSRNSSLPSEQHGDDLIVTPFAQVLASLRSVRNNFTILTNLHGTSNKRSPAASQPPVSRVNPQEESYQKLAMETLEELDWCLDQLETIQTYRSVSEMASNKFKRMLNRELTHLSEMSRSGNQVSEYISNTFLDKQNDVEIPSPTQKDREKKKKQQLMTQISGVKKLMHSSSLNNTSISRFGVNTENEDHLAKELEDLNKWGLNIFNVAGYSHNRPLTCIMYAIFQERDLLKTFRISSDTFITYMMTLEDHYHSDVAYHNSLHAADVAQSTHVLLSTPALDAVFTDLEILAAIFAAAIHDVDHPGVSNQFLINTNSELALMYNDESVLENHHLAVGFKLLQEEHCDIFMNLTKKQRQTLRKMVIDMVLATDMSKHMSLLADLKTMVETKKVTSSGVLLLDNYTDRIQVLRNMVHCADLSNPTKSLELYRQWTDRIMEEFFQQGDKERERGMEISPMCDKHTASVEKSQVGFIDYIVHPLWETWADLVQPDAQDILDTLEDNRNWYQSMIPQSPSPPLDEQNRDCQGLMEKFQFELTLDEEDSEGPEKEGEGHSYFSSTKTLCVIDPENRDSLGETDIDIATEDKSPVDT

COc1ccc2c(c1)c(CC(=O)O)c(C)n2C(=O)c1ccc(Cl)cc1
inactive: [1] | [2] | [3] | [4] | [5] | [6] | [7] | [8] | [9] | [10]

CCC1(c2ccccc2)C(=O)NCNC1=O
inactive: [1] | [2] | [3] | [4] | [5] | [6] | [7] | [8] | [9] | [10]

CN(C)CCC=C1c2ccccc2C=Cc2ccccc21
inactive: [2]

COc1cc2c(c(OC)c1OC)-c1ccc(OC)c(=O)cc1[C@@H](NC(C)=O)CC2
active: [4] 3.98 nM and 3.16 nM | [10] 200 nM and 251 nM
inactive: [1] | [2] | [3] | [5] | [6] | [7] | [8] | [9]

O=C(CCCN1CCC(O)(c2ccc(Cl)cc2)CC1)c1ccc(F)cc1
inactive: [2]

NS(=O)(=O)c1cc2c(cc1Cl)NCNS2(=O)=O
inactive: [1] | [2] | [3] | [4] | [5] | [6] | [7] | [8] | [9] | [10]

COc1ccc2[nH]cc(CCNC(C)=O)c2c1
inactive: [1] | [2] | [3] | [4] | [5] | [6] | [7] | [8] | [9] | [10]

N[C@@H](Cc1c[nH]c2ccc(O)cc12)C(=O)O
inactive: [1] | [2] | [3] | [4] | [5] | [6] | [7] | [8] | [9] | [10]

O=c1[nH]cc(F)c(=O)[nH]1
inactive: [1] | [2] | [3] | [4] | [5] | [6] | [7] | [8] | [9] | [10]

Nc1c2c(nc3ccccc13)CCCC2
inactive: [1] | [3] | [4] | [5] | [6] | [7] | [8] | [9] | [10]

CN1CCN(CCCN2c3ccccc3Sc3ccc(Cl)cc32)CC1
inactive: [2]

COc1cc2nc(N3CCN(C(=O)c4ccco4)CC3)nc(N)c2cc1OC
inactive: [2]

Cn1c(=O)c2c(ncn2C)n(C)c1=O
inactive: [1] | [2] | [3] | [4] | [5] | [6] | [7] | [8] | [9] | [10]

Cn1cnc2c1c(=O)[nH]c(=O)n2C
inactive: [2]

NC(=O)OCC(COC(N)=O)c1ccccc1
inactive: [2]

CC(C)C(=O)Nc1ccc([N+](=O)[O-])c(C(F)(F)F)c1
inactive: [1] | [2] | [3] | [4] | [5] | [6] | [7] | [8] | [9] | [10]

Cn1c(=O)c2[nH]cnc2n(C)c1=O
inactive: [1] | [2] | [3] | [4] | [5] | [6] | [7] | [8] | [9] | [10]

Cn1ccc2cc3c(cc21)CCN3C(=O)Nc1cccnc1
inactive: [2]

NCCS(=O)(=O)O
inactive: [1] | [2] | [3] | [4] | [5] | [6] | [7] | [8] | [9] | [10]

Cc1cn([C@H]2C[C@H](N=[N+]=[N-])[C@@H](CO)O2)c(=O)[nH]c1=O
inactive: [1] | [3] | [4] | [5] | [6] | [7] | [8] | [9] | [10]

NCCCCCC(=O)O
inactive: [2]

CN1CCC(=C2c3ccccc3CC(=O)c3sccc32)CC1
inactive: [2]

O=C(c1ccc(OCCN2CCCCC2)cc1)c1c(-c2ccc(O)cc2)sc2cc(O)ccc12
inactive: [2]

Cc1ccc(-c2cc(C(F)(F)F)nn2-c2ccc(S(N)(=O)=O)cc2)cc1
inactive: [1] | [3] | [4] | [5] | [6] | [7] | [8] | [10]

Clc1ccc(C(c2ccccc2Cl)C(Cl)Cl)cc1 (stereo not given)
inactive: [1] | [3] | [4] | [5] | [6] | [7] | [8] | [9]

O=C(c1ccc(F)cc1)C1CCN(CCn2c(=O)[nH]c3ccccc3c2=O)CC1
inactive: [2]

Cc1cc(C(C)(C)C)c(O)c(C)c1CC1=NCCN1
inactive: [2]

COc1ccc(CCN(C)CCCC(C#N)(c2ccc(OC)c(OC)c2)C(C)C)cc1OC (stereo not given)
inactive: [1] | [3] | [4] | [5] | [6] | [7] | [8] | [9] | [10]

Nc1ccn([C@H]2CC[C@@H](CO)O2)c(=O)n1
inactive: [1] | [3] | [4] | [5] | [6] | [7] | [8] | [9] | [10]

Cc1cn([C@H]2C=C[C@@H](CO)O2)c(=O)[nH]c1=O
inactive: [1] | [3] | [4] | [5] | [6] | [7] | [8] | [9] | [10]

CC(C)NCC(O)c1ccc(O)c(O)c1 (stereo not given)
inactive: [1] | [3] | [4] | [5] | [6] | [7] | [8] | [9] | [10]

CN(C)c1nc(N(C)C)nc(N(C)C)n1
inactive: [2]

O=C1N(c2ccccc2)c2ccccc2C1(Cc1ccncc1)Cc1ccncc1
inactive: [2]

Clc1ccc2c(c1)C(N1CCNCC1)=Nc1ccccc1O2
inactive: [2]

O=c1c(O)c(-c2ccc(O)c(O)c2)oc2cc(O)cc(O)c12
inactive: [2]

CC[C@@]1(O)C(=O)OCc2c1cc1n(c2=O)Cc2cc3c(CN(C)C)c(O)ccc3nc2-1
inactive: [2]

Cc1cnc(C(=O)NCCc2ccc(S(=O)(=O)NC(=O)NC3CCCCC3)cc2)cn1
inactive: [2]

CN1CCN(C2=Nc3cc(Cl)ccc3Nc3ccccc32)CC1
inactive: [2]

CCOC(=O)C(C)(C)Oc1ccc(Cl)cc1
inactive: [2]

CN(C)C(=N)N=C(N)N
inactive: [2]

CCOC(=O)c1ncn2c1CN(C)C(=O)c1cc(F)ccc1-2
inactive: [2]

COC(=O)Nc1nc2ccc(C(=O)c3cccs3)cc2[nH]1
inactive: [2]

CCOC(=O)Nc1ccc(NCc2ccc(F)cc2)nc1N
inactive: [2]

CS(=O)(=O)Nc1ccc([N+](=O)[O-])cc1Oc1ccccc1
inactive: [2]

NC(=O)NO
inactive: [2]

COc1nc(C)nc(Cl)c1NC1=NCCN1
inactive: [2]

Cc1ccc(C(=O)Nc2ccc(S(=O)(=O)O)c3cc(S(=O)(=O)O)cc(S(=O)(=O)O)c23)cc1NC(=O)c1cccc(NC(=O)Nc2cccc(C(=O)Nc3cc(C(=O)Nc4ccc(S(=O)(=O)O)c5cc(S(=O)(=O)O)cc(S(=O)(=O)O)c45)ccc3C)c2)c1
inactive: [2]

NC12CC3CC(CC(C3)C1)C2
inactive: [2]

O=c1c(-c2ccc(O)cc2)coc2cc(O)cc(O)c12
inactive: [2] | [3] | [4] | [5] | [7] | [8] | [9] | [10]

CN(Cc1cnc2nc(N)nc(N)c2n1)c1ccc(C(=O)N[C@@H](CCC(=O)O)C(=O)O)cc1
inactive: [2]

CC(COc1ccccc1)N(CCCl)Cc1ccccc1 (stereo not given)
inactive: [5] | [6] | [8] | [9]

CN(C)C(=O)C(CCN1CCC(O)(c2ccc(Cl)cc2)CC1)(c1ccccc1)c1ccccc1
inactive and 3.79 µM (active): [2]

Nc1nc2c(ncn2COC(CO)CO)c(=O)[nH]1
inactive: [2]

CC[N+](CC)(CC)CCOc1cccc(OCC[N+](CC)(CC)CC)c1OCC[N+](CC)(CC)CC
inactive: [2]

OCCN(CCO)c1nc(N2CCCCC2)c2nc(N(CCO)CCO)nc(N3CCCCC3)c2n1
inactive: [2]

CN(C)CCOC(c1ccccc1)c1ccccc1
inactive: [2]

CN(C)CCCN1c2ccccc2CCc2ccc(Cl)cc21
inactive: [2]

Cc1cc(C(C)(C)C)cc(C)c1CC1=NCCN1
inactive: [2]

NCCc1cnc[nH]1
inactive: [2]

O=C1c2c(O)ccc(O)c2C(=O)c2c(NCCNCCO)ccc(NCCNCCO)c21
inactive: [2]

Clc1ccccc1C(c1ccccc1)(c1ccccc1)n1ccnc1
inactive: [2]

CN1C(C(=O)Nc2ccccn2)=C(O)c2ccccc2S1(=O)=O
inactive: [2]

CNCCCC12CCC(c3ccccc31)c1ccccc12
inactive: [2]

OCCN1CCN(CCCN2c3ccccc3Sc3ccc(C(F)(F)F)cc32)CC1
inactive: [2]
